# An excerpt weighted towards active compounds, which were near 3.5% of everything screened.
# FBW7 act: activators of human E3 ligase FBW7. Q969H0. AlphaScreen FBW7–phospho-cyclin E peptide binding, activator screen. normalized activity (activation), % at 26.1 µM. hit rate 0.13% among 650,000. AID 1259310; in the data active = normalized activity above about 1.9%;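 also: purified mutant Fbw7 with reduced substrate affinity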
# Target sequence (Q969H0 whole entry, looked up): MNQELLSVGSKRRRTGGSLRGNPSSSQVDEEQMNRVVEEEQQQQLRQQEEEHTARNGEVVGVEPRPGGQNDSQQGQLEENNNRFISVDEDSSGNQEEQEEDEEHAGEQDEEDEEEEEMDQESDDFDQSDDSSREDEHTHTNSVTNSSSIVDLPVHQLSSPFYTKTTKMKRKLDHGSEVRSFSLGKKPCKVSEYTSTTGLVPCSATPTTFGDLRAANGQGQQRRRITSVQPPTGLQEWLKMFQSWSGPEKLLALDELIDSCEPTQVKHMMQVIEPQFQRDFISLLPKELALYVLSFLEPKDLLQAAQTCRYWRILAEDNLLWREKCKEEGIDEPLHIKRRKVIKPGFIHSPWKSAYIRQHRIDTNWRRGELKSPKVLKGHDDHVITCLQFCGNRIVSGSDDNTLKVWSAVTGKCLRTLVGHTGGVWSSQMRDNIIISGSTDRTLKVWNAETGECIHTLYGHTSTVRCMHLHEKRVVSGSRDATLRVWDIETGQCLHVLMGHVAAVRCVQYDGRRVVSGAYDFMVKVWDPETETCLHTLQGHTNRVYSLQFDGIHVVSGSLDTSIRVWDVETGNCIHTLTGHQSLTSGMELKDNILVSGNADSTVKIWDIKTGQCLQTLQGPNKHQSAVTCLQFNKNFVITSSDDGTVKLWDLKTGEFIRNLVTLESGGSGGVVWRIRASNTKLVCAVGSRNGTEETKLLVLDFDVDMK
# GPR151 activ: activators of human GPR151 | Q8TDV0 | PathHunter beta-arrestin GPR151 cells, luminescence | activation, % at 11.2 µM | hit rate 1% among 650,000; in the data active = activation above about 4.9%;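 also: 0% = median of compound wells and 100% = cells with positive control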
# MITF inh: blocks human microphthalmia-associated transcription factor | O75030 | AlphaScreen MITF homodimerization, bead proximity signal | inhibition, % at 2.6 µM | hit rate 0.91% among 650,000; in the data active = inhibition above about 50%;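 also: 0% = vehicle wells with protein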
# TEAD-YAP inh: TEAD-YAP interaction inhibition; HEK-TIYL cells, TEAD-Gal4/YAP UAS-luciferase luminescence; inhibition, % at 9.12 µM; hit rate 1.4% among 640,000; in the data active = inhibition above about 32%;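 also: 0% = median of test compound wells and 100% = reference inhibitor wells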
# Numbers without * were called inactive; ! = a repeat was not active.
SMILES,FBW7 act,GPR151 activ,MITF inh,TEAD-YAP inh
Cc1ccc2nc(-c3ccccc3)c(-c3ccccc3)nc2c1,1,1,-2,2
Cc1ccc(CN2CCN(C(=O)c3ccccc3F)CC2)cc1,0,3,40,-1
Cc1cc(CN2CCCC(C(=O)Nc3ccc(-c4ccn[nH]4)cc3)C2)oc1C (stereo unspecified),0,1,6,-1
CCN(CC)CCn1nc2c3c(cccc3c1=O)-c1ccccc1-2,0,2,9,81*
Cc1ccccc1C(OCCN(C)C)c1ccccc1 (stereo unspecified),1.9*!,-2,-14,6
N#CC1=C(N)Oc2c(ccc3cccnc23)C1c1cccc([N+](=O)[O-])c1 (stereo unspecified),0,1,9,49*
Cc1ncn(-c2ccc(Nc3ncc4cccc(-c5ccccn5)c4n3)cc2)n1,0,0,22,42*
Cc1cc(NC(=O)CSc2nc3ccccc3c3nc(CCc4c[nH]c5ccccc45)nn23)n[nH]1,0,1,-10,61*
COc1ccc(CC(=O)Nc2cc(Nc3ccccc3NC(C)=O)c(C(F)(F)F)cn2)cc1,0,-1,16,67*
CCOC(=O)c1c(C)[nH]c(C(=O)C(C)Nc2cc(NC(C)=O)ccc2OC)c1C (stereo unspecified),0,-2,1,1
CCOC(=O)c1c(NC(=O)C(=O)NCc2cccnc2)sc2c1CCCC2,0,-1,-2,2
CC(C)(C)c1ccc(-c2nc3ccccc3c(=O)[nH]2)cc1,0,-1,-7,83*
CN(CC1COCCO1)C1CCN(c2ccc(C(=O)NCCN3CCOCC3)cc2)CC1 (stereo unspecified),0,-1,-9,1
CCc1cccc(C)c1NC(=S)N(CCN1CCCCCC1)Cc1ccco1,3.2*,-2,7,7
COc1ccc(/C=N/NC(=O)c2[nH]nc3c2CCc2ccccc2-3)cc1OC,0,-2,12,46*
COc1cc(OC)c(OC)cc1CN1CCN(C2CCCC2)CC1,0,-1,18,-1
Cc1cnc(Nc2ccc(C(F)(F)F)cc2)nc1Nc1ccc(N2CCOCC2)cc1,0,2,15,49*
O=C(Nc1ccc(Br)cn1)c1cccc2ccccc12,0,-1,-9,32*
COc1cc(OC)cc(C(=O)N2CCN(Cc3ccc(OC)c(OCc4ccccc4)c3)CC2)c1,0,-1,20,3
CCOC(=O)N1CCN(C(=S)Nc2cc(Cl)ccc2OC)CC1,0,1,2,1
c1cc(Nc2ccc3nc[nH]c3c2)cc(Nc2ccc(N3CCOCC3)cc2)n1,0,1,24,1
COc1cc(S(=O)(=O)Nc2cc(OC)c(Cl)cc2OC)ccc1Cl,0,3,13,50*
CC(C)c1ccc(C(=O)Nc2ccccc2C(N)=O)cc1,0,1,9,33*
CCCCC(=O)N(CCn1cccn1)c1nc2c(F)cccc2s1,0,0,-2,0
CCCNC(=O)c1cc(S(=O)(=O)N2CCc3ccccc32)cn1C,0,3,-6,32*
SMILES,FBW7 act,GPR151 activ,MITF inh,TEAD-YAP inh
COc1ccc(NS(=O)(=O)c2ccc(S(=O)(=O)N3CCOCC3)cc2)cc1,0,0,2,-1
COc1ccc(C(=O)Nc2cnc(NC(=O)c3cccs3)cc2C)cc1,0,-2,-7,37*
CCN(CC)C(=O)C1CCCN(c2nc(Nc3cc(OC)c(OC)c(OC)c3)c3ncn(C(C)C)c3n2)C1 (stereo unspecified),0,0,13,34*
Cc1cccc(C)c1NC(=O)C(c1ccc(Cl)cc1)N(Cc1ccco1)C(=O)c1ccc(-n2cnnn2)cc1 (stereo unspecified),0,1,-1,41*
O=C(Nc1ccc2[nH]ncc2c1)c1ccc(OC2CCN(Cc3ccccc3)CC2)nc1,0,1,21,44*
O=C(CSCc1ccco1)c1ccc(F)cc1,0,-2,13,-58
Nc1ccc(NC(=O)c2nc[nH]c2C(=O)O)cc1,-2,0,86*,6
CN(C(=O)c1ccccn1)C(Cc1ccccc1)C1CCN(C(=O)C2CCCO2)CC1 (stereo unspecified),0,-1,-7,-21
CCOC(=O)c1csc2c1CCC(Br)(Br)C2=O,0,0,17,5
O=C(NCCOc1ccccc1)c1cncc(-c2ccc(C(=O)NC3CC3)cc2)c1,0,2,1,3
CCNc1nc(NCC)n2c(SCC(=O)c3ccc(OC)cc3)nnc2n1,0,1,-6,-2
O=[N+]([O-])c1cc(S(=O)(=O)N2CCCCC2)ccc1Cl,0,1,6,5
O=C(N/N=C/c1ccc(/C=N/NC(=O)c2ccc(O)c(O)c2)cc1)c1ccc(O)c(O)c1,-1,2,107*,-6
COc1ccc(NS(=O)(=O)c2ccc3c(c2)OC(C)CN3C(C)=O)cc1OC (stereo unspecified),0,-2,5,40*
Cc1sc(NC(=O)c2ccccc2Cl)c(C#N)c1C,2.6*,3,0,-45
COc1ccc(-n2c(/C=C/N(C)C)c([N+](=O)[O-])c3ccc(O)c(CN(C)C)c32)cc1,0,-1,5,38*
O=C1NC(=S)NC(=O)C1=Cc1ccc(N2Cc3ccccc3C2)cc1,0,-1,21,9
O=c1oc2ccc(Cl)cc2n1CN1CCN(Cc2ccccc2)CC1,0,1,6,0
Cc1noc(C)c1COC(=O)/C=C/c1ccc(S(=O)(=O)N2CCOCC2)cc1,0,1,-1,0
O=C(N/N=C/c1ccc(O)cc1O)c1ccc(Br)cc1,0,-1,37,42*
N#Cc1c(N)nc2sc(C(N)=O)c(N)c2c1-c1cccs1,0,0,-8,42*
OC(CNCC1CCCO1)COc1ccc(OCC(O)CNCC2CCCO2)cc1 (stereo unspecified),0,1,9,2
COc1cccc(NP2(=O)C=C(c3ccccc3)SC(c3ccccc3)=C2)c1,0,-1,-2,5
COc1ccc(CCNc2nc(-c3ccc(C(N)=O)cc3)nc3c2ncn3C2CCCCC2)cc1,0,-1,-1,9
CCOc1ccc(NC(=O)C(=O)NCCCN)cc1,0,-1,-4,76*
Cc1ccc(S(=O)(=O)Nc2cccc(N(C)S(C)(=O)=O)c2)cc1,0,2,-12,-4
COc1ccc(C2NC(=O)NC(C)=C2C(=O)OCc2ccc3c(c2)OCO3)cc1 (stereo unspecified),0,1,-4,67*
O=C(c1cccc(I)c1)N1CCCc2ccccc21,2.3*,-1,10,-8
COc1ccccc1CNC(=O)CS(=O)Cc1nc(-c2ccccc2C)oc1C (stereo unspecified),2.6*,-1,26,-4
